# Records with an inconclusive call do not appear. Active and inactive are the calls of the source. The call rests on the fitted dose curve; in most records, active means well fitted inhibition curve with a large enough effect in the repeat runs; inconclusive means weak or mixed curves, or effect the other way; inactive means no such curve, though single readings can be large or run the other way.
# Target: Nuclear receptor subfamily 1 group I member 3 (Homo sapiens) (UniProt Q14994)
# Assay: qHTS assay to identify small molecule antagonists of the constitutive androstane receptor (CAR) signaling pathway (AID 1224838);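 further: HepG2 cells stably expressing hCAR with CYP2B6 luciferase reporter stimulated by CITCO; nearly all actives have a fitted effect of over 40% in size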
# Conditions: HepG2-CYP2B6-hCAR luciferase, CITCO-stimulated, 24 h; series mostly up to 92.4 µM; activity, negative = inhibition: at the top concentration
# From the text: U.S. Tox21 Program National Center for Advancing Translational Sciences [NCATS] NIH Chemical Genomics Center [NCGC] U.S. Environmental Protection Agency [EPA] National Institutes of Environmental Health Sciences [NIEHS] National Toxicology Program [NTP] U.S. Food and Drug Administration [FDA] Tox21 Assay Overview: The constitutive androstane receptor (CAR) is a nuclear receptor which regulates multiple drug metabolizing enzymes (DMEs) and transporters. Activating CAR will generally increase the transcription and subsequent translation of CYP2B6 and CYP3A4. These two DMEs represent about 50% of the drug metabolizing potential in the body. When CAR is deactivated, the metabolizing potential in the body will decrease, subsequently increasing the toxicity in the body or lowering the therapeutic potential of a pro-drug. Recently, there have also been studies performed indicating CARs role in energy metabolism and cancer therapy. Therefore, inhibiting CARs activity could have a potential effect on diabetes and cancer. Identifying environmental toxins and compounds which modulate CAR, through the use of the Tox21 10K compound collection, will be an important step in determining the toxicity and potential therapeutic effects these factors will have on the human body.
# Tox21 Assay Protocol Summary: A double-stable (hCAR and CYP2B6-2.2kb) transfected cell line, derived from human hepatoma (HepG2) cells, was utilized for the duration of the quantitative high-throughput screens. The HepG2-CYP2B6-hCAR cells suspended in DMEM culture medium supplemented with 10% FBS, 5 ug/mL blasticidin, 0.5 mg/mL geneticin, 100 U/mL penicillin and 100 ug/mL streptomycin were dispensed at 2500 cells/4 uL/well in 1536-well white solid bottom plates using a Multidrop Combi. After the assay plates were incubated at 37 C/5% CO2 for 4 hrs, 23 nL of compounds at 15 concentrations (from 5-48 columns) or positive control (from 1 to 4 columns) were transferred to the assay plates using a Pintool station. One uL of CITCO, was added using a Flying Reagent Dispenser to generate a final concentration of 50 nM CITCO inside each well. After a 24 hr incubation period at 37 C/5% CO2, four uL of ONE-Glo reagent was added into the assay plates using a Flying Reagent Dispenser. After a 30 min incubation period at room temperature, the luminescence intensity in the assay plates was measured using a ViewLux plate reader.
# On the % scale 0 is the no-effect control and ±100 the full control effect; potency means the concentration at half of the fitted maximal effect.
# Chain of Nuclear receptor subfamily 1 group I member 3 (Homo sapiens) (Q14994 whole entry, looked up): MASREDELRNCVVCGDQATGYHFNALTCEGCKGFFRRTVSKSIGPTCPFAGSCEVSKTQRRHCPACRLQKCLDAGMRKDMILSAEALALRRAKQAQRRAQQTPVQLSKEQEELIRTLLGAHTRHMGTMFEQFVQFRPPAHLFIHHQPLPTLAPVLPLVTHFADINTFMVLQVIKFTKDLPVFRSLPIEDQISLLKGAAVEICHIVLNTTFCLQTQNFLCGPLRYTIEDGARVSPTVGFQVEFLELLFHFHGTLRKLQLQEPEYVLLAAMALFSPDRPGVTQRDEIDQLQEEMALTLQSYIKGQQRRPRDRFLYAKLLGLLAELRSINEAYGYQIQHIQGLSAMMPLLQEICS
Structure (SMILES),"activity, negative = inhibition",Potency
Oc1cc(Cl)cc(Cl)c1,63.5% (inactive),
CCC(C)Br (stereo not given),26.4% (inactive),
O=c1[nH]c(Cl)c(Cl)cc1Cl,45.9% (inactive),
COP(=S)(NC(C)C)Oc1ccc(C)cc1[N+](=O)[O-] (stereo not given),86.1% (inactive),
CCC[CH2][Sn]([CH2]CCC)([CH2]CCC)[CH2]CCC,,9.69 µM (active)
Nc1cc(Cl)ccc1Cl,7.2% (inactive),
C=Cc1cccc(CCl)c1,16.3% [at 240 µM] (inactive),
C[C@]12Cc3cn[nH]c3C[C@@H]1CC[C@@H]1[C@@H]2CC[C@@]2(C)[C@H]1CC[C@]2(C)O,-15.8% [at 42.5 µM] (inactive),
CCC1(CC)C(=O)N=C(O)NC1=O,-11.7% (inactive),
CC(C)[C@@H](Nc1ccc(C(F)(F)F)cc1Cl)C(=O)OC(C#N)c1cccc(Oc2ccccc2)c1 (stereo not given in full),-4.71% (inactive),
c1ccc(N=NNc2ccccc2)cc1,,inactive
Oc1cccc(Cl)c1Cl,24.3% (inactive),
N#Cc1sc2c(=O)c3ccccc3c(=O)c=2sc1C#N,,8.63 µM (active)
CC(=O)[O][Pb]([c]1ccccc1)([c]1ccccc1)[c]1ccccc1,,1.54 µM (active)
CC(C)C(Br)C(=O)NC(N)=O (stereo not given),58.1% [at 42.5 µM] (inactive),
Clc1ccc(C(c2ccc(Cl)cc2)C(Cl)Cl)cc1,,inactive
Oc1ccc([C@H]2CNCc3c2ccc(O)c3O)cc1O,-5.74% [at 42.5 µM] (inactive),
O=[N+]([O-])c1ccc(CCl)cc1,-0.971% (inactive),
ClSC(Cl)(Cl)Cl,-9.88% (inactive),
CC1CN1 (stereo not given),6.07% (inactive),

Structure (SMILES),"activity, negative = inhibition",Potency
Cc1c([N+](=O)[O-])cc2c(c1[N+](=O)[O-])C(C)(C)CC2(C)C,64.5% (inactive),
COP(=S)(OC)Oc1nc(Cl)c(Cl)cc1Cl,49.1% (inactive),
Clc1c(Cl)c(Cl)c(Cl)c(Cl)c1Cl,2.04% [at 8.39 µM] (inactive),
CC(Cl)CCl (stereo not given),-1.54% (inactive),
COc1ccc2c3c1O[C@H]1[C@H](O)CC[C@H]4[C@@H](C2)N(C)CC[C@@]341,0.193% (inactive),
Clc1ccc(C(Cl)(Cl)Cl)cc1Cl,38.3% (inactive),
Cc1c([N+](=O)[O-])c(C)c([N+](=O)[O-])c(C(C)(C)C)c1[N+](=O)[O-],-1.1% (inactive),
S=C=NCCc1ccccc1,-52.1% (inactive),
C=CC(=O)[O][Sn]([CH2]CCC)([CH2]CCC)[CH2]CCC,,0.486 µM (active)
Clc1cc(Cl)c(-c2cc(Cl)c(Cl)cc2Cl)cc1Cl,19.9% [at 42.5 µM] (inactive),
ClC1=C(Cl)[C@]2(Cl)[C@H]3[C@H]([C@@H]4C=C[C@H]3C4)[C@@]1(Cl)C2(Cl)Cl,,inactive
CCOP(=O)(Sc1ccccc1)Sc1ccccc1,10.3% (inactive),
COc1ccc2[nH]cc(CCN(C(C)C)C(C)C)c2c1,22.2% (inactive),
COc1c2c(cc3c1OCO3)CCN(C)C2,32.3% [at 42.5 µM] (inactive),
CC(Cc1ccc(O)cc1)NCC(O)c1cc(O)cc(O)c1 (stereo not given),15.4% [at 42.5 µM] (inactive),
Cc1ccc2cc3c(ccc4ccccc43)c3c2c1CC3,,0.865 µM (active)
[O]=[Cr][O][Cr]=[O],-1.88% (inactive),
BrCCCBr,15.4% (inactive),
CN(C)CCc1c[nH]c2ccccc12,10.2% (inactive),
CCCCC/C=C\C/C=C\C/C=C\C/C=C\CCCC(=O)NCC(=O)O,-3.49% [at 42.5 µM] (inactive),

# From PubChem BioAssay (Tox21)
